Test results: article PMC7819943, “Rice protein-binding microarrays: a tool to detect cis-acting elements near promoter regions in rice”
The full ranking holds about 68,000 sequences; the median of “fluorescence intensity (a.u.)” is about 9,100, and the highest 2% start at about 16,000. Many of the other results were omitted from the sample, so the highest values are more common in it than they were.

target: OsWRKY34 (Oryza sativa, UniProt Q0JBA9 1-250); test: protein-binding microarray (RPBM); PBS, 2% BSA, 51.3 ng/ul salmon testes DNA, 50 uM zinc acetate, 200 nM TF, 25 C, 1 h; high values mean tight binding; details: protein: recombinant; tags: N-terminal polyhistidine and DsRed monomer fusion (pET32a); label: CyDye5-dUTP incorporated in the synthesized complementary strand; 3' TTTTT single-stranded linker to array surface; dsDNA, one strand shown
Sequence (Q0JBA9 entry or part of it): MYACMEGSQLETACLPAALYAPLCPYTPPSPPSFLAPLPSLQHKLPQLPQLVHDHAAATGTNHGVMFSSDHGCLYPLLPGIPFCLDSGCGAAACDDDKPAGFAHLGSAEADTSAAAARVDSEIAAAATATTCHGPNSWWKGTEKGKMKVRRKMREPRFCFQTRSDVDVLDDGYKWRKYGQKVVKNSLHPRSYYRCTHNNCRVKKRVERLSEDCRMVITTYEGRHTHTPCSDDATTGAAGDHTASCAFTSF
Method in brief: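 Binding signal here means per-feature fluorescence intensity in arbitrary units. The values were read on an Axon 4000B scanner after a custom Agilent array, double-stranded by primer extension with Cy5-dUTP, was incubated with 200 nM protein at 25 °C for 1 h in PBS with 2% BSA, salmon testes DNA and 50 µM zinc acetate, then washed. The proteins were transcription factors with an N-terminal polyhistidine tag and DsRed, expressed in E. coli BL21-CodonPlus and purified on Ni–NTA.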

Sequence	binding signal
ACAGCCGCGTCGCCGCTTGTCCGCCTGCGCTCGTTCTCGCCGGAGTCACCTAGTGCAG	9640 fluorescence intensity (a.u.)
TTTTCAGTAGATAACATCGTTGACTTTTCAACGAATATTTCGGAGTCACCTAGTGCAG	14400 fluorescence intensity (a.u.)
ATGACGCCGTTGACTTTTTAACAAACGTTTGACCATTCGTCGGAGTCACCTAGTGCAG	21700 fluorescence intensity (a.u.)
TCTCACTCTCTCACACACACACTCTCTCTCTCTGCTAGCTCGGAGTCACCTAGTGCAG	9820 fluorescence intensity (a.u.)
GCTTCCTTGTCCGATTTGGTGGTTGATTCGTGTTTTTGCTCGGAGTCACCTAGTGCAG	9300 fluorescence intensity (a.u.)
GTACACCGAAAGAAACCAACTCGTGTCCATCCATCCGTCTCGGAGTCACCTAGTGCAG	8070 fluorescence intensity (a.u.)
ATTTCTTTTTGTTGTGTTATCGTGTTGTTTCGTCACTAGTCGGAGTCACCTAGTGCAG	19600 fluorescence intensity (a.u.)
GGTGGTTCTGTGAGCCCGCGGGGTTGGGGTTGGGGCCTGGCGGAGTCACCTAGTGCAG	12900 fluorescence intensity (a.u.)
GGGTGGGTTGATTTGATAGACTTCTTTTGCTTTTGATAAACGGAGTCACCTAGTGCAG	29100 fluorescence intensity (a.u.)
TCTGGGTATCCTCTGTTATGTCATCTTCACCTCCATTTGGCGGAGTCACCTAGTGCAG	8690 fluorescence intensity (a.u.)
CGTTTTATTTTTGGTTGTTTTTCTGTTTGGGTTTTGATTTCGGAGTCACCTAGTGCAG	11300 fluorescence intensity (a.u.)
TTCTTTTTTTGGCTTCCTTTTTTTTGTGTGTATATATGTACGGAGTCACCTAGTGCAG	13700 fluorescence intensity (a.u.)
CCTCGAGCTGTGCACGGCTGGTTCGTCTCGCGCCGCTTATCGGAGTCACCTAGTGCAG	10900 fluorescence intensity (a.u.)
TGGGGTTGAGGGAGGGTGCCGCGGGTGGCTGGCGGAGGACCGGAGTCACCTAGTGCAG	10600 fluorescence intensity (a.u.)
AGCCATCTATCACCATGGCTGAAGCCATGTTATATATATCCGGAGTCACCTAGTGCAG	8560 fluorescence intensity (a.u.)
GCACCAACCATCTCACCCGTCCGACGTGGCAGCAGCAACCCGGAGTCACCTAGTGCAG	8770 fluorescence intensity (a.u.)
GACCATTATGTTAACTTGGATTAGGGGTAGGCTAGAGATTCGGAGTCACCTAGTGCAG	11000 fluorescence intensity (a.u.)
GCCCTTCCTCTCCTCACTCACACTGCCCTGTTCATCTCTTCGGAGTCACCTAGTGCAG	8540 fluorescence intensity (a.u.)
TATTGGTTTTTGTTTCTGGTGCCACGTCTGCGGCCAAAAACGGAGTCACCTAGTGCAG	9220 fluorescence intensity (a.u.)
GTTGACTTTTTTAAACATGTTGGACCGTTCGTCTTATTCACGGAGTCACCTAGTGCAG	9150 fluorescence intensity (a.u.)
TGGTTTGCATCTCTTCTTGCTCTTTGGAGGATTTACTACTCGGAGTCACCTAGTGCAG	9510 fluorescence intensity (a.u.)

Sequence	binding signal
CTTCCCTAAATGTTTGACGCCGTTGACTTTTCTAAACATGCGGAGTCACCTAGTGCAG	18600 fluorescence intensity (a.u.)
GCACGCATGCAGTTCCTTGACCAATTCTCACATCAACCACCGGAGTCACCTAGTGCAG	9100 fluorescence intensity (a.u.)
GGCAATCCGGTGCTCCTTGTCTGAACTCTCTCAATCTCAACGGAGTCACCTAGTGCAG	8040 fluorescence intensity (a.u.)
ACCTGTATTTGTCATTATTTAGTGGACTCTGCTTAGTTCTCGGAGTCACCTAGTGCAG	19300 fluorescence intensity (a.u.)
AGCCTATTTCATTTGATATATCATGGTGCATGATCTAATTCGGAGTCACCTAGTGCAG	11100 fluorescence intensity (a.u.)
CACGCTGCACTGCACCGCTTTACGCCATCTCGCCAATTTTCGGAGTCACCTAGTGCAG	10300 fluorescence intensity (a.u.)
CGCGCCCACCAGTCCACTCACGCGGTCACTCTCCTCCAGTCGGAGTCACCTAGTGCAG	8140 fluorescence intensity (a.u.)
GCCGTGGTGGTGTGGGGATCGTGTTGTGGCGGCGGATTGGCGGAGTCACCTAGTGCAG	8690 fluorescence intensity (a.u.)
TGGCTCCGCCACGTCCTCGTCGCCTGGAACTCGCTCGTCTCGGAGTCACCTAGTGCAG	8680 fluorescence intensity (a.u.)
GTAGGAGGGTGGTTGGTTGTAGAATGGGAAGAAATTTGAACGGAGTCACCTAGTGCAG	11100 fluorescence intensity (a.u.)
GCTTGTTGTGGGCTGTGGACTGGGTGTGTGTGTGTGCTTTCGGAGTCACCTAGTGCAG	9420 fluorescence intensity (a.u.)
CATTTAAATCGCCATCACTCCGCGCGCTCTCCCATCCATCCGGAGTCACCTAGTGCAG	8870 fluorescence intensity (a.u.)
AACCTCTACTGCTCCATATATTTTCTTTCTGTCAGCCCATCGGAGTCACCTAGTGCAG	11200 fluorescence intensity (a.u.)
TCTTTCATACGGAATTCCTTTTCATTATTGGATGCCAGCTCGGAGTCACCTAGTGCAG	9330 fluorescence intensity (a.u.)
CTATCGATATAATCTCTAAGTGAGTTTTTTGTATTTTTTTCGGAGTCACCTAGTGCAG	8020 fluorescence intensity (a.u.)
GCTCCACCTACTCCGCTCCCCTCTGCTCGGCTGCTCCCATCGGAGTCACCTAGTGCAG	8470 fluorescence intensity (a.u.)
AATGCAACCATTAAGTTGTCGTTTAGTTGACTTTGTCTACCGGAGTCACCTAGTGCAG	8690 fluorescence intensity (a.u.)
GGCCCTGAGCTCTCTCTTGCTGCTTCTTTTAATGGGTTTTCGGAGTCACCTAGTGCAG	9680 fluorescence intensity (a.u.)
TTCTCTTTTTCTTTTTATTTTTTCGTTCTCGTCGCCGCCGCGGAGTCACCTAGTGCAG	8330 fluorescence intensity (a.u.)
TGTTTTTTTTCTTTCCGTATCTTTTTCTTTTTTTGGTTTTCGGAGTCACCTAGTGCAG	19700 fluorescence intensity (a.u.)
GGCGTTATATCTGGTTTTGTGGCTGAGGGAGGTAATTTAGCGGAGTCACCTAGTGCAG	11700 fluorescence intensity (a.u.)
